From PubChem BioAssay AID1159580 (chemical genetic matrix, 2015)
“And” between values parts separate entries of the source, which are not always exact repeats. Equal entries are not always repeated. Screen size: about 5,500 compounds; about 2,000 (36%) were called active. Another 18% or so got no clear call; they are omitted. Cut-off read from the data, not from the text of the source: active = normalized growth mostly below about 0.91 (no sharp cut-off); inconclusive = no clear call, values can overlap the other calls; inactive = mostly above about 0.92. The list shows a part of the results.

Test: chemical genetic growth profiling, strain panel (AID 1159580);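 note: tested at 20 µM; growth read once vehicle control cultures reached saturation at 30 °C; 1 = growth at the plate median or of vehicle wells; lower values mean less growth of the strain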
Settings: growth OD

Measured: normalized growth

COc1ccc2c(c1OC)OC[C@@H](c1ccc(OC)c(OC)c1OC)C2
inactive: S. cerevisiae deletion strains, locus YAL013W, strain DEP1, active compounds read low 1.01 | S. cerevisiae deletion strains, locus YBR021W, strain FUR4, active compounds read low 0.972 | S. cerevisiae deletion strains, locus YBR229C, strain ROT2, active compounds read low 1 | S. cerevisiae deletion strains, locus YCL029C, strain bik1, active compounds read low 1.01 | S. cerevisiae deletion strains, locus YDL035C, strain GPR1, active compounds read low 1.01 | S. cerevisiae deletion strains, locus YDL074C, strain BRE1, active compounds read low 0.999 | S. cerevisiae deletion strains, locus YDL101C, strain DUN1, active compounds read low 1.01 | S. cerevisiae deletion strains, locus YDL134C, strain PPH21, active compounds read low 0.999 | S. cerevisiae deletion strains, locus YDL185W, strain tfp1, active compounds read low 1.02 | S. cerevisiae deletion strains, locus YDL192W, strain arf1, active compounds read low 1.01 | S. cerevisiae deletion strains, locus YDR101C, strain arx1, active compounds read low 1 | S. cerevisiae deletion strains, locus YDR162C, strain NBP2, active compounds read low 1 | S. cerevisiae deletion strains, locus YDR318W, strain mcm21, active compounds read low 1.03 | S. cerevisiae deletion strains, locus YDR388W, active compounds read low 1.01 | S. cerevisiae deletion strains, locus YDR502C, strain sam2, active compounds read low 0.996 | S. cerevisiae deletion strains, locus YEL061C, strain CIN8, active compounds read low 1.01 | S. cerevisiae deletion strains, locus YER110C, active compounds read low 1 | S. cerevisiae deletion strains, locus YER155C, strain BEM2, active compounds read low 1.01 | S. cerevisiae deletion strains, locus YER167W, strain BCK2, active compounds read low 1.03 | S. cerevisiae deletion strains, locus YGL078C, strain dbp3, active compounds read low 1 | S. cerevisiae deletion strains, locus YGL086W, strain mad1, active compounds read low 0.994 | S. cerevisiae deletion strains, locus YGL248W, strain PDE1, active compounds read low 1.01 | S. cerevisiae deletion strains, locus YGR078C, strain PAC10, active compounds read low 0.998 | S. cerevisiae deletion strains, locus YGR135W, strain pre9, active compounds read low 0.999 | S. cerevisiae deletion strains, locus YGR252W, strain gcn5, active compounds read low 0.976 | S. cerevisiae deletion strains, locus YHR030C, strain SLT2, active compounds read low 1.02 and 1.03 | S. cerevisiae deletion strains, locus YHR079C, strain IRE1 (second series), active compounds read low 1.01 | S. cerevisiae deletion strains, locus YHR079C, strain IRE1, active compounds read low 1.02 | S. cerevisiae deletion strains, locus YHR094C, strain hxt1, active compounds read low 1.01 | S. cerevisiae deletion strains, locus YHR129C, strain ARP1, active compounds read low 1.02 | S. cerevisiae deletion strains, locus YHR200W, strain rpn10, active compounds read low 1.01 | S. cerevisiae deletion strains, locus YIL066C, strain RNR3, active compounds read low 1.01 | S. cerevisiae deletion strains, locus YIL073C, strain SPO22, active compounds read low 1.03 | S. cerevisiae deletion strains, locus YIL125W, strain kgd1, active compounds read low 1 | S. cerevisiae deletion strains, locus YIR030C, strain dcg1, active compounds read low 1.01 | S. cerevisiae deletion strains, locus YJL095W, strain BCK1, active compounds read low 0.998 and 1.04 | S. cerevisiae deletion strains, locus YJL134W, strain LCB3, active compounds read low 1.01 | S. cerevisiae deletion strains, locus YJL168C, strain set2, active compounds read low 1.01 | S. cerevisiae deletion strains, locus YJL187C, strain SWE1 (second series), active compounds read low 1 | S. cerevisiae deletion strains, locus YJR043C, strain POL32, active compounds read low 1.02 | S. cerevisiae deletion strains, locus YJR066W, strain TOR1, active compounds read low 0.983 | S. cerevisiae deletion strains, locus YKL009W, strain mrt4, active compounds read low 1.01 | S. cerevisiae deletion strains, locus YKL068W, active compounds read low 1 | S. cerevisiae deletion strains, locus YKL085W, strain MDH1 (second series), active compounds read low 0.993 | S. cerevisiae deletion strains, locus YKL085W, strain MDH1, active compounds read low 0.993 | S. cerevisiae deletion strains, locus YKL190W, strain CNB1, active compounds read low 1.01 | S. cerevisiae deletion strains, locus YKR001C, strain vps1, active compounds read low 1 | S. cerevisiae deletion strains, locus YLR039C, strain RIC1, active compounds read low 1.13 | S. cerevisiae deletion strains, locus YLR058C, strain SHM2, active compounds read low 1 | S. cerevisiae deletion strains, locus YLR102C, strain apc9, active compounds read low 1.02 | S. cerevisiae deletion strains, locus YLR113W, strain HOG1, active compounds read low 0.939 | S. cerevisiae deletion strains, locus YLR262C, strain YPT6, active compounds read low 1.14 | S. cerevisiae deletion strains, locus YLR268W, strain sec22, active compounds read low 0.996 | S. cerevisiae deletion strains, locus YLR330W, strain CHS5, active compounds read low 1.01 | S. cerevisiae deletion strains, locus YLR342W, strain FKS1 (second series), active compounds read low 1.04 | S. cerevisiae deletion strains, locus YLR371W, strain rom2, active compounds read low 1.01 | S. cerevisiae deletion strains, locus YLR418C, strain cdc73, active compounds read low 0.988 | S. cerevisiae deletion strains, locus YML016C, strain PPZ1, active compounds read low 1.02 | S. cerevisiae deletion strains, locus YML032C, strain rad52, active compounds read low 1.02 | S. cerevisiae deletion strains, locus YML124C, strain tub3, active compounds read low 1 | S. cerevisiae deletion strains, locus YMR078C, strain ctf18, active compounds read low 1 | S. cerevisiae deletion strains, locus YMR223W, strain ubp8, active compounds read low 0.999 | S. cerevisiae deletion strains, locus YMR263W, strain SAP30, active compounds read low 0.996 | S. cerevisiae deletion strains, locus YMR307W, strain GAS1, active compounds read low 0.927 | S. cerevisiae deletion strains, locus YNL067W, strain RPL9B, active compounds read low 1.01 | S. cerevisiae deletion strains, locus YNL183C, strain NPR1, active compounds read low 0.97 | S. cerevisiae deletion strains, locus YNL233W, strain BNI4, active compounds read low 0.997 | S. cerevisiae deletion strains, locus YNL250W, strain rad50, active compounds read low 0.998 | S. cerevisiae deletion strains, locus YNL271C, strain bni1, active compounds read low 0.999 | S. cerevisiae deletion strains, locus YNL298W, strain CLA4, active compounds read low 0.998 | S. cerevisiae deletion strains, locus YNL307C, strain MCK1, active compounds read low 1.04 | S. cerevisiae deletion strains, locus YNL322C, strain KRE1, active compounds read low 1.01 | S. cerevisiae deletion strains, locus YNR052C, strain pop2, active compounds read low 1.02 | S. cerevisiae deletion strains, locus YOL012C, strain htz1 1.06 | S. cerevisiae deletion strains, locus YOL147C, strain pex11, active compounds read low 1 | S. cerevisiae deletion strains, locus YOR061W, strain CKA2, active compounds read low 1.01 | S. cerevisiae deletion strains, locus YOR069W, strain VPS5, active compounds read low 1.01 | S. cerevisiae deletion strains, locus YOR136W, strain idh2, active compounds read low 1.01 | S. cerevisiae deletion strains, locus YOR144C, strain elg1, active compounds read low 1 | S. cerevisiae deletion strains, locus YOR184W, strain ser1, active compounds read low 0.976 | S. cerevisiae deletion strains, locus YOR231W, strain MKK1, active compounds read low 1.06 | S. cerevisiae deletion strains, locus YOR316C, strain cot1, active compounds read low 1.01 | S. cerevisiae deletion strains, locus YPL241C, strain CIN2, active compounds read low 1.01 | S. cerevisiae deletion strains, locus YPL256C, strain CLN2, active compounds read low 1.06 | S. cerevisiae deletion strains, locus YPR119W, strain clb2, active compounds read low 1 | S. cerevisiae deletion strains, locus YPR141C, strain kar3, active compounds read low 1.02 | S. cerevisiae deletion strains, locus YPR163C, strain tif3, active compounds read low 1.01 | S. cerevisiae deletion strains, locus YPR167C, strain met16, active compounds read low 1.01 | S. cerevisiae deletion strains, strain wtn01, active compounds read low 1.02 | S. cerevisiae strains, strain wild type, active compounds read low 1.01
